From article PMC5913336, “True equilibrium measurement of transcription factor-DNA binding affinities using automated polarization microscopy”

What follows are sequences tested against T1, Croc (Drosophila melanogaster, UniProt P32027 54-175) (assay: FP; 20 mM Tris-acetate pH 7.0, 50 "nM" NaCl as printed (probably mM), 0.01% Tween 20, 0.1 mM DTT; conventional titration). Conditions: tags: N-GST (pGEX-6P-1, kept); dsDNA, one strand shown.
T1 sequence: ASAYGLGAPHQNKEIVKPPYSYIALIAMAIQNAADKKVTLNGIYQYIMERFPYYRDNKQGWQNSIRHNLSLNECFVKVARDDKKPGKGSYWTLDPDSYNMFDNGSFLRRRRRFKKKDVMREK

Sequence	binding signal	Kd
TTAGATACATATA	93.4 Kd / Kd of best base at the position	
TTACATAAATATA	6.62 Kd / Kd of best base at the position	
TTAGGTAAATATA	3.08 Kd / Kd of best base at the position	
TTAGTTAAATATA	43.2 Kd / Kd of best base at the position	
TTAGATTAATATA	109 Kd / Kd of best base at the position	
TTTGATAAATATA	15.4 Kd / Kd of best base at the position	
TTAGATAAATATT	1.02 Kd / Kd of best base at the position	
TAAGATAAATATA	7.76 Kd / Kd of best base at the position	
TCAGATAAATATA	51.8 Kd / Kd of best base at the position	
TTAGATAAATGTA	79 Kd / Kd of best base at the position	
TTAGATAAAGATA	119 Kd / Kd of best base at the position	
TTAGACAAATATA	16.3 Kd / Kd of best base at the position	
TTAGATAAATAGA	5.76 Kd / Kd of best base at the position	
TTAGATAAATAAA	2.04 Kd / Kd of best base at the position	
ATAGATAAATATA	9.22 Kd / Kd of best base at the position	
TTAGATAAATATG	17.4 Kd / Kd of best base at the position	
TTAGATATATATA	164 Kd / Kd of best base at the position	
TTAGATAACTATA	387 Kd / Kd of best base at the position	
TTAGATAGATATA	1160 Kd / Kd of best base at the position	
TTGGATAAATATA	5.64 Kd / Kd of best base at the position	

Sequence	binding signal	Kd
TTAGATAAATATC	2.74 Kd / Kd of best base at the position	
GTAGATAAATATA	13.8 Kd / Kd of best base at the position	
TTAGATAAATATA		~0.3 nM
TTAGATAAATCTA	46 Kd / Kd of best base at the position	
TTATATAAATATA	2.66 Kd / Kd of best base at the position	
TTAGATGAATATA	2300 Kd / Kd of best base at the position	
TTAGATCAATATA	8.58 Kd / Kd of best base at the position	
TTAAATAAATATA	1.66 Kd / Kd of best base at the position	
TTAGATAAATTTA	35.4 Kd / Kd of best base at the position	
TGAGATAAATATA	76.4 Kd / Kd of best base at the position	
TTAGATAAACATA	1.86 Kd / Kd of best base at the position	
TTCGATAAATATA	33 Kd / Kd of best base at the position	
CTAGATAAATATA	4.3 Kd / Kd of best base at the position	
TTAGATAAAAATA	380 Kd / Kd of best base at the position	
TTAGAGAAATATA	48.4 Kd / Kd of best base at the position	
TTAGAAAAATATA	7.44 Kd / Kd of best base at the position	
TTAGATAATTATA	197 Kd / Kd of best base at the position	
TTAGATAAATACA	1.16 Kd / Kd of best base at the position	
TTAGATAAGTATA	95 Kd / Kd of best base at the position	
